Laboratory results from PubChem BioAssay (NCI).
Compounds without any hit were thinned out: in the full panel of roughly 83,000, 20% have a hit.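 Results are percent growth after 48 hours of single-concentration exposure. 100 means growth as in untreated cells, lower positive values show inhibition; negative values down to -100 show cell death.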 Active and inactive are the calls of the source. Rule for the calls: active = growth percent below 10; inactive = the rest.

Tests used:
Assay in all cases: NCI-60 one-dose screen, 48 h (100 = growth as untreated, 0 = no growth, -100 = all killed)
Conditions in all cases: 10 µM unless noted
DU-145 prostate = test system: DU-145 prostate
K-562 leukemia = test system: K-562 leukemia
MALME-3M melanoma = test system: MALME-3M melanoma
MDA-MB-231 breast = test system: MDA-MB-231 breast
RXF 393 renal = test system: RXF 393 renal
SF-268 CNS = test system: SF-268 CNS
SF-295 CNS = test system: SF-295 CNS
SF-539 CNS = test system: SF-539 CNS
UACC-257 melanoma = test system: UACC-257 melanoma
M14 melanoma = test system: M14 melanoma
HCT-15 colon = test system: HCT-15 colon
HT29 colon = test system: HT29 colon
SNB-75 CNS = test system: SNB-75 CNS
SNB-19 CNS = test system: SNB-19 CNS
U251 CNS = test system: U251 CNS
PC-3 prostate = test system: PC-3 prostate
SK-MEL-5 melanoma = test system: SK-MEL-5 melanoma
UACC-62 melanoma = test system: UACC-62 melanoma
LOX IMVI melanoma = test system: LOX IMVI melanoma
SK-MEL-28 melanoma = test system: SK-MEL-28 melanoma

Measured: growth

Cc1ccc(-c2nc(N3CCN(CC(=O)Nc4ccc(Cl)cc4)CC3)c3ccccc3n2)cc1
inactive: DU-145 prostate 88.7% | K-562 leukemia 72.9% | MALME-3M melanoma 101% | MDA-MB-231 breast 80.1% | RXF 393 renal 74.9% | SF-268 CNS 83.9% | SF-295 CNS 95.6% | SF-539 CNS 99.6% | UACC-257 melanoma 104% | M14 melanoma 99.1% | HCT-15 colon 79.9% | HT29 colon 80.8% | SNB-75 CNS 77.7% | SNB-19 CNS 93.1% | U251 CNS 92.5% | PC-3 prostate 80.6% | SK-MEL-5 melanoma 89% | UACC-62 melanoma 75.9% | LOX IMVI melanoma 97.4% | SK-MEL-28 melanoma 99.8%

CCOC(=O)C1=C(N)Oc2c(sc3c(C)cccc23)C1c1ccc(Cl)cc1 (stereo not given)
inactive: DU-145 prostate 21.6% | MALME-3M melanoma 36.1% | MDA-MB-231 breast 49.8% | SF-268 CNS 55.5% | UACC-257 melanoma 63.4% | M14 melanoma 20.6% | HCT-15 colon 15% | HT29 colon 14.8% | SNB-19 CNS 28.1% | U251 CNS 31.7% | PC-3 prostate 16.6% | SK-MEL-5 melanoma 39.5% | UACC-62 melanoma 12.1% | LOX IMVI melanoma 36.2% | SK-MEL-28 melanoma 53.6%
active: K-562 leukemia 9.65% | RXF 393 renal -7.89% | SF-295 CNS 4.92% | SF-539 CNS 6.36% | SNB-75 CNS -9.45%

COc1ccc2[nH]c(-c3ccccc3)c(/C=C(\C#N)S(=O)(=O)c3ccccc3)c2c1
active: K-562 leukemia 5.1%
inactive: DU-145 prostate 70.1% | MALME-3M melanoma 47.7% | MDA-MB-231 breast 56.8% | RXF 393 renal 57.5% | SF-268 CNS 72.2% | SF-295 CNS 43.2% | SF-539 CNS 42.3% | UACC-257 melanoma 78.6% | M14 melanoma 42.7% | HCT-15 colon 39.3% | HT29 colon 21% | SNB-75 CNS 48.1% | SNB-19 CNS 63.2% | U251 CNS 39% | PC-3 prostate 49.6% | SK-MEL-5 melanoma 14.9% | UACC-62 melanoma 42.1% | LOX IMVI melanoma 61.2% | SK-MEL-28 melanoma 53.4%

CN1CCN(c2ccc(-c3cnc4c(-c5csc6ccccc56)cnn4c3)cc2)CC1
inactive: SNB-19 CNS 13.3%
active: DU-145 prostate 9.16% | K-562 leukemia 3.45% | MALME-3M melanoma -70.1% | MDA-MB-231 breast -25.3% | RXF 393 renal -66.4% | SF-268 CNS -15.8% | SF-295 CNS -49.7% | SF-539 CNS -86.4% | UACC-257 melanoma -76.3% | M14 melanoma -71.8% | HCT-15 colon -4.7% | HT29 colon -40.4% | SNB-75 CNS -54.4% | U251 CNS -87.3% | PC-3 prostate -12.4% | SK-MEL-5 melanoma -100% | UACC-62 melanoma -2.26% | LOX IMVI melanoma -91.2% | SK-MEL-28 melanoma -7.59%

NC(=O)C1(Nc2ccc(Br)cc2)CCCC1
inactive: DU-145 prostate 119% | K-562 leukemia 116% | MALME-3M melanoma 108% | MDA-MB-231 breast 101% | RXF 393 renal 115% | SF-268 CNS 106% | SF-295 CNS 106% | SF-539 CNS 89.8% | UACC-257 melanoma 101% | M14 melanoma 97.1% | HCT-15 colon 107% | HT29 colon 102% | SNB-75 CNS 93.2% | SNB-19 CNS 105% | U251 CNS 97.5% | PC-3 prostate 94.3% | SK-MEL-5 melanoma 103% | UACC-62 melanoma 96.4% | LOX IMVI melanoma 103% | SK-MEL-28 melanoma 106%

CCN(CC)CCNc1nc2ccccc2c2c(=O)c3cc(Cl)ccc3sc12
active: K-562 leukemia -25.5% | MDA-MB-231 breast -2.23% | LOX IMVI melanoma -58.8%
inactive: DU-145 prostate 43% | MALME-3M melanoma 88.4% | RXF 393 renal 79.1% | SF-268 CNS 62.1% | SF-295 CNS 29.2% | SF-539 CNS 67.2% | UACC-257 melanoma 93.2% | M14 melanoma 31% | HCT-15 colon 39.8% | HT29 colon 18.3% | SNB-75 CNS 29.6% | SNB-19 CNS 69.5% | U251 CNS 39.7% | PC-3 prostate 56.7% | SK-MEL-5 melanoma 74.4% | UACC-62 melanoma 65.4% | SK-MEL-28 melanoma 98.1%

COc1cc(/C=C/c2c(C(C)=O)c(C)nc3ccccc23)cc(OC)c1OC
inactive: DU-145 prostate 42.1% | K-562 leukemia 13.8% | MALME-3M melanoma 52.5% | MDA-MB-231 breast 43.1% | RXF 393 renal 10.8% | SF-268 CNS 49.3% | SF-295 CNS 20.1% | UACC-257 melanoma 59.6% | M14 melanoma 25.9% | HCT-15 colon 25.4% | HT29 colon 17.6% | SNB-19 CNS 39.4% | U251 CNS 39% | PC-3 prostate 32.5% | SK-MEL-5 melanoma 31.4% | UACC-62 melanoma 39.8% | LOX IMVI melanoma 38.9% | SK-MEL-28 melanoma 53.9%
active: SF-539 CNS 7.46% | SNB-75 CNS -34.5%

CCOC(=O)c1nc(Nc2ccc(C(C)=O)cc2)sc1C
inactive: DU-145 prostate 107% | K-562 leukemia 99.1% | MALME-3M melanoma 106% | MDA-MB-231 breast 104% | RXF 393 renal 109% | SF-268 CNS 102% | SF-295 CNS 92% | SF-539 CNS 97.2% | UACC-257 melanoma 102% | M14 melanoma 104% | HCT-15 colon 96.8% | HT29 colon 97.5% | SNB-75 CNS 89.7% | SNB-19 CNS 95.9% | U251 CNS 101% | PC-3 prostate 99.5% | SK-MEL-5 melanoma 100% | UACC-62 melanoma 95.1% | SK-MEL-28 melanoma 102%

NCCNc1nc2ccccc2c2c(=O)c3cc(F)ccc3sc12
active: K-562 leukemia 1.61%
inactive: DU-145 prostate 65.9% | MALME-3M melanoma 96.2% | MDA-MB-231 breast 33.7% | RXF 393 renal 77.8% | SF-268 CNS 66.9% | SF-295 CNS 102% | SF-539 CNS 82.7% | UACC-257 melanoma 103% | M14 melanoma 77.4% | HCT-15 colon 51.2% | HT29 colon 14.4% | SNB-75 CNS 71.2% | SNB-19 CNS 78.1% | U251 CNS 64.7% | PC-3 prostate 80.2% | SK-MEL-5 melanoma 93.9% | UACC-62 melanoma 102% | LOX IMVI melanoma 24.2% | SK-MEL-28 melanoma 107%

Nc1ccccc1-c1cc2c(c3c1[nH]c1ccccc13)CCCCC2
inactive: DU-145 prostate 102% | K-562 leukemia 98% | MALME-3M melanoma 117% | MDA-MB-231 breast 90.3% | RXF 393 renal 113% | SF-268 CNS 97.2% | SF-295 CNS 103% | SF-539 CNS 116% | UACC-257 melanoma 105% | M14 melanoma 92.5% | HCT-15 colon 86.9% | HT29 colon 88% | SNB-75 CNS 105% | SNB-19 CNS 104% | U251 CNS 103% | PC-3 prostate 92.1% | SK-MEL-5 melanoma 93.8% | UACC-62 melanoma 95.4% | SK-MEL-28 melanoma 107%

Cc1cc(O)c(C2=NN(c3ccc(S(N)(=O)=O)cc3)C(/C=C/c3ccccc3)C2)cc1Cl (stereo not given)
active: UACC-62 melanoma -10.9%
inactive: DU-145 prostate 36.4% | K-562 leukemia 31.2% | MALME-3M melanoma 24.6% | MDA-MB-231 breast 47.7% | RXF 393 renal 30% | SF-268 CNS 24.1% | SF-295 CNS 38.5% | SF-539 CNS 13.4% | UACC-257 melanoma 64.6% | M14 melanoma 29.8% | HCT-15 colon 85.7% | HT29 colon 33.5% | SNB-75 CNS 51.3% | SNB-19 CNS 66.4% | U251 CNS 22.5% | PC-3 prostate 32.6% | SK-MEL-5 melanoma 19.1% | SK-MEL-28 melanoma 23.9%

CCCCCCNC(=O)Oc1ccc(/C(=C(\C)c2ccc(OC)cc2)c2ccc(OCCN3CCCCC3)cc2)cc1
inactive: DU-145 prostate 79.7% | MALME-3M melanoma 34.8% | MDA-MB-231 breast 73.6% | RXF 393 renal 47.2% | SF-268 CNS 71.8% | SF-295 CNS 33.3% | SF-539 CNS 27.1% | SNB-75 CNS 69.4% | SNB-19 CNS 83.9% | U251 CNS 54.4% | PC-3 prostate 54.1% | SK-MEL-5 melanoma 57.6% | UACC-62 melanoma 39.2% | SK-MEL-28 melanoma 25.2%
active: K-562 leukemia 6.45% | UACC-257 melanoma -1.88% | M14 melanoma -37% | HCT-15 colon 2.35% | HT29 colon 4.52%

COc1cccc(-c2nn(-c3ccccc3)cc2-c2ccnc(N3CCOCC3)c2)c1
inactive: DU-145 prostate 99.5% | K-562 leukemia 73.6% | MALME-3M melanoma 90.7% | MDA-MB-231 breast 85.1% | RXF 393 renal 97.8% | SF-268 CNS 88.8% | SF-295 CNS 82.8% | SF-539 CNS 97.9% | UACC-257 melanoma 111% | M14 melanoma 100% | HCT-15 colon 85.9% | HT29 colon 86.7% | SNB-75 CNS 97.2% | SNB-19 CNS 99.9% | U251 CNS 96.2% | PC-3 prostate 70.2% | SK-MEL-5 melanoma 80.4% | UACC-62 melanoma 71.8% | LOX IMVI melanoma 89.7% | SK-MEL-28 melanoma 108%

CC1=C(C)C(=O)C(Nc2cccc(C(=O)OC(C)(C)C)c2)=C(Br)C1=O
inactive: DU-145 prostate 109% | MALME-3M melanoma 88.3% | RXF 393 renal 94.9% | SF-268 CNS 93.7% | SF-295 CNS 101% | SF-539 CNS 94.7% | UACC-257 melanoma 87.3% | M14 melanoma 95.1% | HCT-15 colon 73.2% | HT29 colon 118% | SNB-75 CNS 59.7% | SNB-19 CNS 84.6% | U251 CNS 90.7% | PC-3 prostate 71.7% | SK-MEL-5 melanoma 96% | UACC-62 melanoma 79.2% | LOX IMVI melanoma 34.9% | SK-MEL-28 melanoma 101%
active: K-562 leukemia 0% | MDA-MB-231 breast -36.1%

CCc1ccc(Oc2c(-c3ccc(OCc4ccc(Cl)cc4)cc3O)nn(C)c2C(F)(F)F)cc1
active: K-562 leukemia 2.43% | MALME-3M melanoma -27.6% | MDA-MB-231 breast -55.7% | RXF 393 renal -43.3% | SF-295 CNS -11.1% | SF-539 CNS 2.68% | UACC-257 melanoma -18.3% | M14 melanoma 1% | HCT-15 colon 4.91% | HT29 colon -11.1% | SNB-75 CNS -0.904% | U251 CNS 1.22% | PC-3 prostate -6.54% | SK-MEL-5 melanoma -76.4% | UACC-62 melanoma -2.19%
inactive: DU-145 prostate 15% | SF-268 CNS 12.6% | SNB-19 CNS 18.2% | SK-MEL-28 melanoma 20.1%
